The nature of test [1]: P-glycoprotein substrates identified in KB-8-5-11 adenocarcinoma cell line, qHTS therapeutic library screen (AID 1346987). Note: nearly all actives have a fitted effect of over 65% in size. Note: potency is the fitted concentration of half-maximal effect. In outline: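 Compounds are pinned in dose-response onto KB-8-5-11 cells (500 cells/well, colchicine-free medium) and left 72 h at 37 degree C. CellTiter-Glo luminescence then yields AC50 values.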
For orientation: Quantitative high-throughput screening tests each substance at several concentrations.

Test [2] has as its target Calcium and integrin-binding protein 1 (Homo sapiens) (UniProt Q99828). Description: Primary qHTS for Identification of Calcium Integrin Binding Protein 1 (CIB1) Competitor (AID 1508620).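 Note: GST tagged CIB1 binding a fluorescein labelled alphaIIb integrin peptide tracer; top concentration of the series differs between compounds; % is set by controls: 0 for no effect and ±100 for the full control effect.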 In outline:
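Fluorescence polarization competition: GST-tagged CIB1 (1 uM final) preincubated with compound 15 min at room temperature, then FITC-labelled alphaIIb peptide (100 nM final) added. After 15 min at room temperature, polarization read at Ex 480/Em 540.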

A short description of test [3]: Primary qHTS for inhibitors of nuclear receptor binding SET domain protein 2 (NSD2) in an isogenic RCH-ACV NSD2 p.E1099K mutant (9B) (AID 1645876). Note: nearly all actives have a fitted effect of over 70% in size. Note: potency is the fitted concentration of half-maximal effect.
Test [4] in a line: Primary qHTS for inhibitors of nuclear receptor binding SET domain protein 2 (NSD2) in an RCH-ACV wild type WT cells (2C) (AID 1645877). Note: nearly all actives have a fitted effect of over 70% in size. Note: potency is the fitted concentration of half-maximal effect.
For test [5], the target named is Glutathione peroxidase 1 (Homo sapiens) (UniProt P07203). The test can be described thus: Primary qHTS Assay for Inhibitors of Recombinant Selenoprotein Glutathione Peroxidase 1 (GPX1) (AID 1845191). Note: nearly all actives have a fitted effect of over 65% in size. Note: potency is the fitted concentration of half-maximal effect. A digest of the protocol:
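GR-coupled readout: NADPH consumption tracked by fluorescence, ex 340/em 450 nm, at t=0 and after 15 min at RT. Final mix 10 nM GPX1, 1 mM GSH, 0.5 mM CHP, 0.5 mM NADPH, 100 nM GR, 0.01% BSA, following 30 min enzyme–compound preincubation.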

Test [6] concerns the target Catechol O-methyltransferase (Homo sapiens) (UniProt P21964). The test can be described thus: Confirmatory Screen for Target Class Profiling of Small Molecule Inhibitors of Methyltransferases (AID 1745852). For activity change, negative = inhibition: % is set by controls: 0 for no effect and ±100 for the full control effect. Conditions: MTase-Glo luminescence, SAH detection, recombinant enzyme; measured here: COMT max response; stronger effect = lower value.
The target of test [7] is Guanidinoacetate N-methyltransferase (Homo sapiens) (UniProt Q14353). The test is described as above. The following applies: activity change, negative = inhibition: at 57.3 µM (top of the series) unless noted.
Test [8] has as its target Nicotinamide N-methyltransferase (Homo sapiens) (UniProt P40261). Described as above. Conditions: MTase-Glo luminescence, SAH detection, recombinant enzyme; measured here: NNMT max response; stronger effect = lower value.
Test [9] has as its target Phenylethanolamine N-methyltransferase (Homo sapiens) (UniProt P11086). The test is described as above. The following applies: MTase-Glo luminescence, SAH detection, recombinant enzyme; measured here: PNMT max response; stronger effect = lower value.
The target of test [10] is Cytochrome P450 3A4 (Homo sapiens) (UniProt P08684). The test can be described thus: qHTS Assay for Activators of Cytochrome P450 3A4 (AID 885). Note: nearly all actives have a fitted effect of over 65% in size. A digest of the protocol: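 Human CYP3A4 dealkylates Luciferin-PPXE to luciferin, which luciferase detection converts to light. Substrate was at its KM (25uM), buffer 200mM KPO4, reaction 60 min at RT.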
Test [11] is described as follows: Confirmation and Secondary Assay for Modulators of Hemoglobin Beta Chain Splicing at IVS2 654 locus (AID 910).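 Note: HeLa cells stably carrying EGFP split by mutant beta-globin IVS2-654 intron; % of control where 0% means no effect.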 A digest of the protocol:
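HeLa cells stably expressing EGFP interrupted by β-globin IVS2-654 intron, seeded overnight in Opti-MEM/2% FCS, then treated 2 days at 37 °C. Restored splicing read as total peak GFP intensity per well by laser scanning cytometry (488 nm excitation, 500–520 nm emission); 500 nM antisense PNA as control.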

A short description of test [12]: Confirmation and Secondary Assay for Modulators of Hemoglobin Beta Chain Splicing at IVS2 705 locus (AID 930).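 Note: HeLa cells stably expressing the EGFP-705 splicing reporter; GFP fluorescence per well restored by corrected splicing of the IVS2-705 intron in EGFP; % of control where 0% means no effect.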 A digest of the protocol:
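First, HeLa EGFP-705 cells are seeded at 500/well in Optimem with 2% FCS and left overnight. Next, compound or DMSO is added for 2 days. Finally wells are laser-scanned and total peak GFP intensity scored.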

Test [13] can be described thus: qHTS Assay for Lipid Storage Modulators (AID 1519; calls by dose curve; for activity change, negative = inhibition: % is set by controls: 0 for no effect and ±100 for the full control effect). The following applies: Drosophila S3 cells, BODIPY lipid droplet/cell ratio, laser cytometry, cells loaded with oleic acid. A digest of the protocol:
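Cells seeded at 5,000 per well were treated with compounds over a concentration series and loaded with oleic acid (400 uM, as added). Lipid droplet fluorescence (488 nm excitation, 500-530 nm channel) was read by laser-scanning cytometry and normalized to 20 uM Triacsin C.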

The target in test [14] is Ubiquitin carboxyl-terminal hydrolase 1 (Homo sapiens) (UniProt O94782). The test can be described thus: Inhibitors of USP1/UAF1: Pilot qHTS (AID 504865).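 Note: rhodamine fluorescence freed from ubiquitin-rhodamine substrate followed over time; top concentration of the series differs between compounds; % is set by controls: 0 for no effect and ±100 for the full control effect; nearly all actives have a fitted effect of over 35% in size.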 A digest of the protocol: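 In 50mM HEPES pH 7.8 containing 0.5mM EDTA, 1mM TCEP, 0.1 mg/ml BSA and 0.01% Tween-20, 1nM USP1/UAF1 is exposed to compound for 15 min, then Ub-Rho (150nM final) is added and fluorescence is read over time.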

The structures appear in SMILES notation. Results filed as inconclusive are left out. Calls of active or inactive are those of the source. Unless noted, calls come from the whole dose curve; as a rule, active = well fitted curve in the direction sought with a large enough effect; inconclusive = small, poorly fitted or top-dose-only effect, or another doubt; inactive = no such curve, though single readings can be large; an effect the other way counts as inactive or inconclusive.

Chain of Glutathione peroxidase 1 (Homo sapiens) (P07203 whole entry, looked up): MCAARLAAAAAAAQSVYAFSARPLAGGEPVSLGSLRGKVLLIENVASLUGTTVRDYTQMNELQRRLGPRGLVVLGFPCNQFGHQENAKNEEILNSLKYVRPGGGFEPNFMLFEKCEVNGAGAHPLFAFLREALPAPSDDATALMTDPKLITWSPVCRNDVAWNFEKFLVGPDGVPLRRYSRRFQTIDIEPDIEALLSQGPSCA
Chain of Calcium and integrin-binding protein 1 (Homo sapiens) (Q99828 whole entry, looked up): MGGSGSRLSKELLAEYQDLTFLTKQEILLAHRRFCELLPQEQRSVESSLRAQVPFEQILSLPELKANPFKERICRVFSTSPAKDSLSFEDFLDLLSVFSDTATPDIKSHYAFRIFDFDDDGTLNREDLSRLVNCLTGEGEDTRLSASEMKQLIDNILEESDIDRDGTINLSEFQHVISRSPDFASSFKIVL
Chain of Ubiquitin carboxyl-terminal hydrolase 1 (Homo sapiens) (O94782 whole entry, looked up): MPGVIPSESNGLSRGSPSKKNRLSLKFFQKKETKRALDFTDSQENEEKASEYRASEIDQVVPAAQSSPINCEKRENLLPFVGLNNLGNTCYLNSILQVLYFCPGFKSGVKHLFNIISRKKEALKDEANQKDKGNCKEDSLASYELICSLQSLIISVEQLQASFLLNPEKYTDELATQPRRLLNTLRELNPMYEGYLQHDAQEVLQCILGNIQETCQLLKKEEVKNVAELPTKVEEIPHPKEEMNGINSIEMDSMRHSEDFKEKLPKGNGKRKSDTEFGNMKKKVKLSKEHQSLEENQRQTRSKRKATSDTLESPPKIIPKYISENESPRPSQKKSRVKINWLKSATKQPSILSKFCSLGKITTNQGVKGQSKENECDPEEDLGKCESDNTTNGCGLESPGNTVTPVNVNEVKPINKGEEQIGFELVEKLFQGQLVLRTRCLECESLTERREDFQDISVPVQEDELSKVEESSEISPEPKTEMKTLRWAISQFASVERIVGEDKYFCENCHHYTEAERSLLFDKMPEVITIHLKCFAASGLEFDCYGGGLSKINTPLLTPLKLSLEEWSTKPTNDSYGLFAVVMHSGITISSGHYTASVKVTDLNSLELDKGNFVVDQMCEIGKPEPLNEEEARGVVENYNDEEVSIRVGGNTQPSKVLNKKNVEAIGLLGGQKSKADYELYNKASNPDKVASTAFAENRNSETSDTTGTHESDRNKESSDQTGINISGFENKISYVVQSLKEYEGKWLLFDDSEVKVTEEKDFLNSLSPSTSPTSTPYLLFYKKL
Chain of Cytochrome P450 3A4 (Homo sapiens) (P08684 whole entry, looked up): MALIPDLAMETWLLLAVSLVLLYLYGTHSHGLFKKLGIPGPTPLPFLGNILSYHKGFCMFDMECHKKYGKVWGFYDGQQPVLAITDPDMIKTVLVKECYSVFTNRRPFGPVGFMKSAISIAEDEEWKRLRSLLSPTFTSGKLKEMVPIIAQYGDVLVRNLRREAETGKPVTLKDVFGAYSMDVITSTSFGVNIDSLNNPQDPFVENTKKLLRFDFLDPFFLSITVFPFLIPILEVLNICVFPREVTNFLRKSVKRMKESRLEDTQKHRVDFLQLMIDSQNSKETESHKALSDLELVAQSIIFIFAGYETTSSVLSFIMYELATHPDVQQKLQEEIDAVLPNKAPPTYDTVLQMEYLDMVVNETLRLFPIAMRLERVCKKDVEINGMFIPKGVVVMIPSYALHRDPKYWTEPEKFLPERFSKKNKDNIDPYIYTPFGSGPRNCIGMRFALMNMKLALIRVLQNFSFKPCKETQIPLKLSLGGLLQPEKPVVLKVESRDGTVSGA
Chain of Nicotinamide N-methyltransferase (Homo sapiens) (P40261 whole entry, looked up): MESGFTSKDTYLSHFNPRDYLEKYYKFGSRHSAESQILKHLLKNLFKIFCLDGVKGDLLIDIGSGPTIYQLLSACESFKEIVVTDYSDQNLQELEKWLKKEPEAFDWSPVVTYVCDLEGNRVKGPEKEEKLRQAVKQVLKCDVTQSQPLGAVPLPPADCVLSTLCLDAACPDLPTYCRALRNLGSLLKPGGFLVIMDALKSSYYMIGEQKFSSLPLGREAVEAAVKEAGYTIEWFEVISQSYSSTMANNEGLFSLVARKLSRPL
Chain of Catechol O-methyltransferase (Homo sapiens) (P21964 whole entry, looked up): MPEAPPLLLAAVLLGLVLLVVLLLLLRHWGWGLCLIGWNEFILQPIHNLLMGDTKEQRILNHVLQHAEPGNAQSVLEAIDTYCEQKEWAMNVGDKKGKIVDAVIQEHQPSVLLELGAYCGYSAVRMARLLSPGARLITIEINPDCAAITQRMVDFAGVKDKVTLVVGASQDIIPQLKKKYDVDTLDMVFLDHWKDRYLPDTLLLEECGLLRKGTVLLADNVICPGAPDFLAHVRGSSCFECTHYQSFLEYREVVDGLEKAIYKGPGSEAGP
Chain of Phenylethanolamine N-methyltransferase (Homo sapiens) (P11086 whole entry, looked up): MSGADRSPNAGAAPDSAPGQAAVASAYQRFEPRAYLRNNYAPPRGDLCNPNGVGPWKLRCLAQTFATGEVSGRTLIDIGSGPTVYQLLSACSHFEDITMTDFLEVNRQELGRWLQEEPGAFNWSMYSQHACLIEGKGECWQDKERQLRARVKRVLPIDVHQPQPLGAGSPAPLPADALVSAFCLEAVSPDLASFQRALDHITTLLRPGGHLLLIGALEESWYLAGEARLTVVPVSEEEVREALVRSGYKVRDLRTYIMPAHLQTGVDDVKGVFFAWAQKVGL

On to `O=C1CCCC2=C1C1(CCSCC1)N=C(Nc1nc3ccccc3o1)N2`, for which the Potency result in test [1], in test [3], in test [4] and in [5] was “inactive” in each case. For the same compound, the outcome in [2] is “inactive”.

As for `COc1cc2ncnc(Sc3nnc(C)s3)c2cc1OC`, the results for the Potency in test [1], in test [3] and in test [4] were 16.4 µM (active), 2.91 µM (active) and 3.26 µM (active), respectively. Moreover, in test [5], the Potency result was “inactive”.

As for `Cc1cc2ncc(-c3ccccc3)nc2cc1C`, the Potency result in [1], in test [3] and in test [4] was “inactive” each time.

For the compound `CN(C)CCOc1ccc(-c2nc(-c3ccc4c(c3)CC/C4=N/O)c(-c3ccncc3)[nH]2)cc1`, in test [1], the Potency result was “inactive”. In addition, the Potency in [3] is 3.66 µM (active).

Regarding `S=c1ssc2c1CCC2`, the Potency result in [1], in test [3] and in test [4] was “inactive” throughout. The activity is -2.41% in [6], -69.9% in test [8] and -71% in [9]. This compound came in with an activity change, negative = inhibition in [7] of 0%. The Potency in test [5] is 14.3 µM (active).

In the case of `O=C1CCCC2=C1C1(CCCC1)N=C(Nc1nc3ccccc3o1)N2`, the Potency result in test [1], in test [3], in [4] and in [5] was “inactive” throughout. Also, the outcome in [2] is “inactive”.

As to `CCCCN(CCCC)C(=S)[S-].CCCCN(CCCC)C(=S)[S-].[Zn+2]`, the Potency entry in [1] was “inactive”.

As to `COc1cc(O)c2c(=O)c(O)c(-c3ccc(O)c(O)c3)oc2c1`, the Potency result in test [10], in [14], in test [1] and in [5] was “inactive” in each case. Moreover, the outcome in [11] and in test [12] was “inactive” each time. Further, the activity change, negative = inhibition in [13] (at 57.5 µM (top of the series)) was 4.09% (inactive). Moreover, the max response in [13] (measured here: cell count channel max response) was -9.74%; in test [13] (measured here: lipid channel max response), -5.25%. Also, the Potency in test [3] was 10.3 µM (active); in test [4], 14.6 µM (active).

Regarding `Cc1ccc([N+](=O)[O-])cc1S(=O)(=O)N(C)/N=C\c1cnc2ccc(Br)cn12`, the Potency was 0.231 µM (active) in [1], 0.058 µM (active) in test [3] and 0.0517 µM (active) in test [4].

With `Cc1nc(CNc2ncnc3ccc(-c4ccc5c(c4)OCO5)cc23)cs1`, the Potency entry in test [1] and in [5] was “inactive” in each case.

`NS(=O)(=O)c1ccc(N=Nc2c(O)[nH]c3ccc(Br)cc23)cc1`: the Potency in test [1] is 11.6 µM (active). For the same compound, the Potency result in test [5] is “inactive”.

For `C=C(C)[C@@H]1CCC2=CC(=O)C[C@@H](C)[C@]2(C)C1`, the Potency entry in test [1], in test [3], in test [4] and in test [5] was “inactive” throughout.

`Cc1ccc(OCCSc2ncccn2)c(Br)c1`: the Potency entry in test [1], in test [3], in test [4] and in test [5] was “inactive” in each case.

Turning to `COc1cc2c(cc1OC)/C(=C/c1ccc(O)cc1)C(=O)N2`, the Potency result in test [1] and in [5] was “inactive” throughout.

(Values after PubChem BioAssay (NCATS).)
